Molecules are shown by their SMILES. Screen size: about 300,000 compounds; about 37,000 (12%) were called active. Rule as the data show it: active = max response mostly above about 13% (no sharp cut-off); inactive = mostly below about 14%. Only a selection was taken, and actives are over-represented in it overall.

A short description of the assay: Cycloheximide Counterscreen for Small Molecule Inhibitors of Shiga Toxin. Also: read at 38.3 µM for the half of the compounds with a filed dose; 0% is about no effect. The settings on record: cell reporter, cycloheximide protein synthesis inhibition counterscreen; hits give high values.
Turning to `CC(=O)c1ccc(S(=O)(=O)N(C)CCCC(=O)N(C)Cc2ccccc2F)cc1`, the max response was 2.54% (inactive).

In the case of `CCCC(C)C(=O)NCc1ccncc1` (stereo unspecified), the max response was -3.47% (inactive). Take `O=C(Nc1ccon1)c1sc2ccccc2c1Cl`: the max response is 64.4% (active). For `COc1cc(C2OC(c3cc(OC)c(OC)c(OC)c3)C(C)C2C)cc(OC)c1OC` (stereo unspecified), the max response is 8.36% (inactive). Consider `CN(c1ccccc1)S(=O)(=O)c1ccc(Cl)c(C(=O)NCCc2c[nH]c3ccccc23)c1`, for which the max response was -2.81% (inactive). For `CC(C(=O)Nc1ccc(F)c(F)c1F)N1CCCCCC1` (stereo unspecified), the max response was -2.23% (inactive). For the compound `CCOC(=O)c1cnc(SCC(=O)Nc2ccccc2C(=O)OC)nc1N`, the max response was -1.91% (inactive). The same measure for `CCC(C)(C)NC(=O)CN(Cc1cccs1)C(=O)CNS(=O)(=O)c1ccc(F)cc1`: 1.08% (inactive). As to `CCCC1OC23CCCCC2C(C#N)(C#N)C1(C#N)C(=N)O3` (stereo unspecified), the max response was -1.48% (inactive).

Take `Cn1cc([N+](=O)[O-])c(C(=O)Nc2ccc3c(c2)OCCO3)n1`: the max response was 26.5% (active). For the compound `COc1ccc(CNC(=O)C(c2ccc(O)cc2)N(Cc2ccco2)C(=O)c2snc(C(N)=O)c2N)cc1` (stereo unspecified), the max response is 2.14% (inactive). In the case of `O=C(NNc1ccccn1)c1ccc(Cl)nc1`, the max response was 2.34% (inactive).

Consider `COc1ccc(OC)c(NC(=O)c2ccc3c(c2)C(=O)N(c2ccc(OC(C)=O)cc2)C3=O)c1`, for which the max response is 2.74% (inactive). Regarding `Cc1csc(NC(=O)Nc2ccccc2[N+](=O)[O-])n1`, the max response is 40.4% (active). `O=C(CSCc1ccccc1)N1CCc2ccccc21`: the max response was 50.5% (active).

Turning to `N#Cc1c(N2CCCCC2)nc(N)c2c(N)nc(SCC(=O)O)cc12`, the max response is -0.559% (inactive). For `S=c1[nH]nc(NCCc2ccccc2)s1`, the max response is -2.47% (inactive). As to `COc1ccc(S(=O)(=O)NCC(=O)NCc2cc(=O)n(C)c(=O)n2C)cc1F`, the max response was -6.78% (inactive). The same measure for `Cc1ccc(C)c(C(C)NC(=O)C2CCCO2)c1` (stereo unspecified): -2.44% (inactive).

With `COc1cc(C(=O)NCc2cc3cc(Cl)ccc3n2C)cc(OC)c1OC`, the max response is 9.33% (inactive). As for `Cc1ccc(/C=C(\C#N)C(=O)Nc2cccc3ncccc23)o1`, the max response is -2.46% (inactive). For `CC(=O)Cc1nsc(NC(=O)c2ccc(COc3ccc(C)cc3)o2)n1`, the max response was 4.45% (inactive). Consider `COc1ccc(OC)c(Nc2nc(-c3ccc(O)c(O)c3)cs2)c1`, for which the max response is 0.815% (inactive).

In the case of `COc1ccc(S(=O)(=O)N2CCN(c3ncnc4c(-c5ccccc5)nsc34)CC2)cc1`, the max response is -2.92% (inactive). With `Cc1cccc2nc(CSc3nc4[nH]ncc4c(=O)n3-c3cccc(Cl)c3)cc(=O)n12`, the max response was 1.41% (inactive). Regarding `COCCCn1c(SCC(=O)NC2CCCC2)nnc1-c1ccccc1`, the max response was -2.3% (inactive).

Consider `Cc1cc(C(=O)NNC(=O)CCC2CCCCC2)c(C)o1`, for which the max response was -7.16% (inactive). For `Cc1ccn2c(c1)nc(=O)c1cc(S(=O)(=O)N3CCC(C)CC3)ccc12`, the max response is -3.62% (inactive). For the compound `CNC(=S)N/N=C/c1ccc(OCc2ccccc2)c(Br)c1`, the max response is -5.52% (inactive). In the case of `Cc1cc[n+](-c2[nH]c(=O)sc2/C=N/NC(=O)c2ccccc2[O-])cc1C`, the max response was 1.3% (inactive). Regarding `CC1CCCCC1NC(=O)c1cn(C)c2ccc(S(=O)(=O)N3CCOCC3)cc2c1=O` (stereo unspecified), the max response was 1.03% (inactive). Turning to `Cn1c(=O)c(=O)n(C)c2cc(S(=O)(=O)CCC(=O)N3CCCCC3)ccc21`, the max response was -2.58% (inactive). The figure for `COc1ccc(Nc2ccc([N+](=O)[O-])cn2)cn1` is -2.61% (inactive); for `CO/N=C/c1cn(-c2ccc(Cl)cc2)nn1` it is 24.4% (active).

In the case of `COc1ccc(CCNS(=O)(=O)c2cccc3cccnc23)cc1OC`, the max response is -1.86% (inactive). Consider `CCCCNC(=O)C1(O)c2ccccc2NC(=O)N1c1ccc(Cl)cc1` (stereo unspecified), for which the max response is 7.78% (inactive). In the case of `CC1CCC(NC(=O)c2ccc(N3CCCC3=O)cc2)CC1` (stereo unspecified), the max response is 40.8% (active). As for `CCCSc1nc(NCc2ccco2)c2c3c(sc2n1)COC(C)(CC)C3` (stereo unspecified), the max response is 24.2% (inactive). Turning to `Cn1ncc(Br)c1C(=O)NC1CCCC1`, the max response is -6.23% (inactive).

Consider `O=C(Nc1ccc(C(=O)N2CCCCC2)cc1)c1cccc([N+](=O)[O-])c1`, for which the max response was -4.06% (inactive). The same measure for `N#CC1(NC(=O)COC(=O)CCN=C2NS(=O)(=O)c3ccccc32)CCCCC1`: -3.22% (inactive); for `CN1C2CCC1/C(=C\c1ccccc1Cl)C(=O)/C2=C\c1ccccc1Cl`: -1.18% (inactive); for `CN(c1ccccc1)S(=O)(=O)c1cc(C(=O)Nc2nc3ccccc3[nH]2)ccc1Cl`: 16.5% (active). On to `O=C(Nc1ccc([N+](=O)[O-])cc1)OCCc1ccccn1`, for which the max response is 19% (active). `Cc1ccc(Cn2c(=N)c(S(=O)(=O)c3ccc(C)cc3)cc3c(=O)n4ccccc4nc32)cc1`: the max response was -2.4% (inactive). Take `COc1ccc(CCNC(=O)C(Sc2ccccn2)c2ccccc2)cc1OC` (stereo unspecified): the max response was -1.92% (inactive). For the compound `Cn1cc(Cl)c(C(=O)NNC(=S)Nc2cccc(Cl)c2)n1`, the max response was 42% (active).

Regarding `O=C(NCCNc1ccc([N+](=O)[O-])cc1)c1cccc2c(Br)cccc12`, the max response is -5.64% (inactive). Consider `O=C(N/N=C/c1cccc(O)c1)c1cc2c(ccc3ccccc32)o1`, for which the max response is 8.61% (inactive). The figure for `Cc1nc(C)c(C(=O)Nc2ccc(C)c(F)c2)o1` is 5.75% (inactive); for `Cc1cc(C)c2nc(N(CCN(C)C)C(=O)/C=C/c3cccs3)sc2c1` it is -3.7% (inactive).

Regarding `COc1cc(/C=C(/NC(=O)c2ccccc2)C(=O)Nc2cccc(O)c2)c([N+](=O)[O-])cc1OC`, the max response is -3.43% (inactive). Take `O=C(C1CC(=O)N(c2ccc(F)cc2)C1)N1CCN(c2ccccc2)CC1` (stereo unspecified): the max response was -1.52% (inactive).

On to `COc1cccc(/C=N/Nc2ncc(C(F)(F)F)cc2Cl)c1O`, for which the max response is 12.5% (inactive). The same measure for `CCCCNC(=O)CSc1nc2ccc(NC(=O)CSc3nnc(N)s3)cc2s1`: 2.41% (inactive); for `COc1ccc(C(=O)NC(=S)Nc2ccccc2N2CCN(S(C)(=O)=O)CC2)cc1OC`: -0.375% (inactive).

With `Cc1nc2nc(C)c(NS(=O)(=O)c3ccc(C(C)(C)C)cc3)c(=O)n2[nH]1`, the max response was 1.21% (inactive). As for `COc1ccc(CNC(=O)/C(C#N)=C/c2cccc(OC)c2OC)cc1`, the max response was -1.4% (inactive). In the case of `C=CCOC(=O)C(=C)C`, the max response was -1.88% (inactive).

Take `NS(=O)(=O)c1ccc(CCNC(=O)c2nc(CS(=O)(=O)c3ccc(Cl)cc3)no2)cc1`: the max response is -2.33% (inactive). In the case of `COc1ccc(NS(=O)(=O)c2ccc(N3CCN(CCO)CC3)c([N+](=O)[O-])c2)cc1`, the max response was 1.31% (inactive). Take `Cc1ccc(CN(Cc2cccnc2)C(=S)Nc2cc(Cl)ccc2C)cc1`: the max response is -1.05% (inactive). For the compound `O=C(NNc1c2ccccc2nc2ccccc12)c1cc2ccccc2cc1O`, the max response was -1.17% (inactive). Consider `O=C(COc1ccc(-n2cnnn2)cc1)Nc1ccccc1Cl`, for which the max response was 9.71% (inactive). Consider `O=C(c1cncc(Br)c1)N1CCN(c2ccc([N+](=O)[O-])cc2)CC1`, for which the max response was -2.1% (inactive). Turning to `Cc1cccc(NC(=S)N2CCC(c3nc4ccccc4s3)CC2)c1`, the max response was -8.19% (inactive). As for `COc1ccc(C2(C)NC(=O)N(CC(=O)c3ccc4c(c3)OCO4)C2=O)cc1` (stereo unspecified), the max response is 1.46% (inactive). The same measure for `COc1ccc(CCN(C)C(=O)C23CC4CC(CC(Cl)(C4)C2)C3)cc1OC`: 6.24% (inactive); for `CCc1ccc2c(c1)C(c1ccc([N+](=O)[O-])cc1)=NNC(c1ccccc1)=N2`: 33.3% (active); for `O=C(Nc1cccc(Cl)c1)OCc1ccccn1`: 26.4% (inactive). As for `OC(c1nc2ccccc2[nH]1)C(O)C(O)C(O)c1nc2ccccc2[nH]1` (stereo unspecified), the max response was -2.45% (inactive). `Cc1ccc(S(=O)(=O)N2CCC(C)CC2)cc1C(=O)NCc1ccccn1`: the max response is 5.45% (inactive).

For `CCNC(=O)c1sccc1-n1cccc1`, the max response was 2.68% (inactive). `CC1CCN(c2ccc([N+](=O)[O-])c(SCCO)c2)CC1`: the max response was 1.83% (inactive). Take `Cc1ccc(C)c(S(=O)(=O)Nc2cccc(-n3cnnn3)c2)c1`: the max response was -4.16% (inactive).

On to `COc1ccccc1C(=O)Oc1ccc(N2C(=O)CCC2=O)cc1`, for which the max response is -4.08% (inactive). With `Cc1ccc(NC(=O)c2csc3c2CCCC3)cc1`, the max response is 46.6% (active). With `CCC(C)(C)NC(=O)C(c1ccc(O)cc1)N(C(=O)Cn1nnc2ccccc21)c1ccc(NC(C)=O)cc1` (stereo unspecified), the max response was -2.51% (inactive).

Turning to `Nc1ncc(-c2cc3ccccc3oc2=O)s1`, the max response is 43.5% (active).

Take `CS(=O)(=O)N1CCN=C1SCc1ccc(F)cc1`: the max response is -2.32% (inactive). In the case of `Cc1cc(C(=O)N/N=C/c2ccccn2)c2ccccc2n1`, the max response was -8.99% (inactive). The figure for `Cc1nn2c(NCCN(C)C)c3c(nc2c1-c1ccccc1)CCC3` is -2.49% (inactive). As for `CC(C)c1ccc(NC(=O)Cn2ncc3ccccc32)cc1`, the max response is 29% (active). Regarding `Cc1nc(COc2cc3oc(=O)cc(C)c3cc2Cl)cs1`, the max response was 5.56% (inactive). In the case of `Cc1ccc(Nc2nnc(SCC(=O)c3cc4ccccc4o3)s2)cc1C`, the max response is 10.2% (inactive). Turning to `COc1cc2ccccc2cc1C(=O)Nc1ccc(N2CCOCC2)cc1`, the max response is 8.83% (inactive). In the case of `COc1cccc(-c2cc3nc4c(c(N5CCC6(CC5)OCCO6)n3n2)CCCC4)c1`, the max response was 24.2% (active). As for `NC(=O)COc1ccc2c3c(c(=O)oc2c1)CCCCC3`, the max response was 12.8% (active).

As to `Cc1ccc(-c2csc(NC(=O)Cc3cccs3)n2)cc1C`, the max response is 12.4% (inactive). Regarding `COc1cc(C2C3=C(CCCC3=O)OC3=C2C(=O)CCC3)ccc1OCC(=O)Nc1ccccc1`, the max response was 4.65% (inactive). For the compound `COc1ccc(CC(=O)Nc2cc(S(=O)(=O)N3CCCCC3)ccc2N2CCN(C)CC2)cc1`, the max response is -2.16% (inactive). Consider `CC(=O)Nc1cccc(C(=O)Nc2nc(C)cs2)c1`, for which the max response was 27.2% (active). Consider `O=C(Cc1cccc2ccccc12)Nc1ccc2oc(-c3ccccc3)nc2c1`, for which the max response was 51.7% (active). As to `Cc1cc(C(=O)N/N=C/c2ccccc2[N+](=O)[O-])c(C)o1`, the max response was 35% (active). As to `O=C1CCN(C(=S)NCCc2ccccc2)CC1`, the max response is 16% (inactive). For the compound `CCn1cc(C(=O)NCC(=O)NC(C)(C)CO)c(=O)c2cc3c(cc21)OCO3`, the max response was 1.3% (inactive).

(Values after PubChem BioAssay AID2314 (National Center for Advancing Translational Sciences (NCATS), 2010).)
